What all share (assay): log2 fold change, soluble protein after heating vs DMSO (PISA); higher = thermal stabilisation; K562 cells, 10 uM, 30 min; active = over 0.2 and 3.5 SD of the protein, either way, in both replicates (recomputed)
Compound in experiment [1]: CS(=O)(=O)c1ccc(-c2cnc(N)c(C(=O)Nc3ccccc3)n2)cc1
In short, it runs like this: (§1)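 Thermal stability values are relative to control samples and come from duplicates. They are expressed as log2 fold changes. For measurement, K562 cells (2×10^6 cells/mL) received 10 μM compound for 30 min, and aliquots were heated for 3 min over 48°C-58°C, pooled, and extracted at 4°C in PBS with 0.5% NP-40. Soluble protein, the supernatant after 21,000xg for 90 min, was quantified by TMTpro 16plex LC-MS/MS with equalised channel sums.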

Compound in a further experiment: C[C@@H](Oc1cc(-c2cnn(C3CCNCC3)c2)cnc1N)c1c(Cl)ccc(F)c1Cl [crizotinib]
In short, it runs like this: as §1

Compound in experiment [2]: C[C@@H]1COCCN1C2=NC(=NC(=C2)C3(CC3)S(=O)(=O)C)C4=C5C=CNC5=CC=C4
In short, it runs like this: as §1

Compound in experiment [3]: C[C@H](C1=CC=C(C=C1)C(=O)NC2=C3C=CNC3=NC=C2)N
The gist of the method: as §1

Compound in a further experiment: C[C@H](Nc1ncnc2nc[nH]c12)c1cc2cccc(Cl)c2c(=O)n1-c1ccccc1 [duvelisib]
In short, it runs like this:
as §1

Compound in the next experiment: Cc1cc(Nc2cc(CN3CCOCC3)c3nc(C)c(Cc4ccc(Cl)cc4F)n3n2)n[nH]1 [gandotinib]
The gist of the method:
as §1

Compound in the next experiment: Cc1cc(Nc2cc(N3CCN(C)CC3)nc(Sc3ccc(NC(=O)C4CC4)cc3)n2)n[nH]1 [tozasertib]
The gist of the method: as §1

Compound in experiment [4]: Cc1cc(SCc2sc(-c3ccc(C(F)(F)F)cc3)nc2C)ccc1OCC(=O)O
The gist of the method:
as §1

Compound in the next experiment: Cc1ccc(-n2nc(C(C)(C)C)cc2NC(=O)Nc2ccc(OCCN3CCOCC3)c3ccccc23)cc1 [doramapimod]
In short, it runs like this:
as §1

Compound in the next experiment: Cc1ccc(C(=O)N(CCCN)[C@@H](c2nc3cc(Cl)ccc3c(=O)n2Cc2ccccc2)C(C)C)cc1 [ispinesib]
In short, it runs like this: as §1

Compound in another experiment: Cc1ccc(NC(=O)c2ccc(CN3CC[C@H](N(C)C)C3)c(C(F)(F)F)c2)cc1Nc1nccc(-c2cncnc2)n1 [bafetinib]
The gist of the method: as §1

Compound in experiment [5]: Cc1cccc(CC(=O)N2CCc3c2ccc(-c2cn(C)c4ncnc(N)c24)c3F)n1
The gist of the method:
as §1

Compound in another experiment: Cc1cn(-c2cc(NC(=O)c3ccc(C)c(Nc4nccc(-c5cccnc5)n4)c3)cc(C(F)(F)F)c2)cn1 [nilotinib]
In short, it runs like this:
as §1

Compound in experiment [6]: Cc1nc(Nc2n[nH]c3c2CN(C(=O)N[C@H](CN(C)C)c2ccccc2)C3(C)C)c2sccc2n1
The gist of the method:
as §1

Compound in another experiment: Cc1nc(Nc2ncc(C(=O)Nc3c(C)cccc3Cl)s2)cc(N2CCN(CCO)CC2)n1 [dasatinib]
The gist of the method:
as §1

Compound in experiment [7]: Cc1ncc(-c2ccnc(Nc3ccc(S(C)(=O)=O)cc3)n2)n1C(C)C
The gist of the method: as §1

Compound in experiment [8]: Cn1cc(-c2ccc3c(c2)CCN3C(=O)Cc2cccc(C(F)(F)F)c2)c2c(N)ncnc21
In short, it runs like this: as §1

Compound in experiment [9]: Cn1cc(-c2ccc3nnc(C(F)(F)c4ccc5ncccc5c4)n3n2)cn1
In short, it runs like this:
as §1

Compound in the next experiment: Cn1cncc1[C@@](N)(c1ccc(Cl)cc1)c1ccc2c(c1)c(-c1cccc(Cl)c1)cc(=O)n2C [tipifarnib]
The gist of the method: as §1

Compound in another experiment: FC(F)(F)c1ccc(/C=C/c2nc(COc3ccc(CCCCn4ccnn4)cc3)co2)cc1 [mubritinib]
In short, it runs like this:
as §1

About 7,900 targets were measured; listed, in parts, are those with a hit and a random draw of the rest. About 0.6% of all pairs of compound and target were hits. Values without a mark were called inactive.

Sequence of UniProt P23276 (P23276 whole entry, looked up): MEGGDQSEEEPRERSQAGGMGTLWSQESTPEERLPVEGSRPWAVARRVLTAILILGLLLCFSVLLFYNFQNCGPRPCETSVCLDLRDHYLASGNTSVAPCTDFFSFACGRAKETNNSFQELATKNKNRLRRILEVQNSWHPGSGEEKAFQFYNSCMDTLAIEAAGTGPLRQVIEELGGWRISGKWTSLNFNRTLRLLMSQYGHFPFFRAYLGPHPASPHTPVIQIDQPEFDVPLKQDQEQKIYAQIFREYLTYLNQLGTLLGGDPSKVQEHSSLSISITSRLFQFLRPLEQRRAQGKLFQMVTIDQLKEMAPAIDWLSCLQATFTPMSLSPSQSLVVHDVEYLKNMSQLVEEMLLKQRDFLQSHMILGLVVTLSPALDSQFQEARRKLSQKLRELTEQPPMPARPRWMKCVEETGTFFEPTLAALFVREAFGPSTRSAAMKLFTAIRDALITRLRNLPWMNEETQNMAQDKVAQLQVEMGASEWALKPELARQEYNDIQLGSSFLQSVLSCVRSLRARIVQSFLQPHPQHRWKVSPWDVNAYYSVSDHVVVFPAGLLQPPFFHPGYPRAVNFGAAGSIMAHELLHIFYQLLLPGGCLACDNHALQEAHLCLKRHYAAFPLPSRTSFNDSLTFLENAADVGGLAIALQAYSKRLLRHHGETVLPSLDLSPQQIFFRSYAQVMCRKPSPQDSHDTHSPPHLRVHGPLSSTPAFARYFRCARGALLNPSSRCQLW
Sequence of UniProt Q99661 (Q99661 whole entry, looked up): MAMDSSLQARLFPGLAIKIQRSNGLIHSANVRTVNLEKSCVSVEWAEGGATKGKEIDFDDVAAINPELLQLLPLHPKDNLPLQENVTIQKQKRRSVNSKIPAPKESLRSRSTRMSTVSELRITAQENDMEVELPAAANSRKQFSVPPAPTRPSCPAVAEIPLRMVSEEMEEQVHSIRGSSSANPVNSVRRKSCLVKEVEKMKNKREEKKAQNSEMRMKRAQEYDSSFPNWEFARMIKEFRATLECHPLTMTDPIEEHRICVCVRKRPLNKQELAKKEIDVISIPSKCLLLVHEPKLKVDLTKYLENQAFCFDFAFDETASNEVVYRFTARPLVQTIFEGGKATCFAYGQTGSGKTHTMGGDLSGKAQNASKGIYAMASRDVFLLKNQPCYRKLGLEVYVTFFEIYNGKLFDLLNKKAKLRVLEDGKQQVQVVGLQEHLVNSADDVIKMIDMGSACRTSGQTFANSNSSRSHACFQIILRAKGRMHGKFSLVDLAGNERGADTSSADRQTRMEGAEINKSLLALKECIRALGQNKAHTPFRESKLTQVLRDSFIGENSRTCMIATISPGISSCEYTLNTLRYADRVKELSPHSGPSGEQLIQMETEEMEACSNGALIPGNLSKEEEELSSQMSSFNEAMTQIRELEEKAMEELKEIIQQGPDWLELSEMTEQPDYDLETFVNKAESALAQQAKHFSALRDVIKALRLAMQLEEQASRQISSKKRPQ
Sequence of UniProt O94829 (O94829 whole entry, looked up): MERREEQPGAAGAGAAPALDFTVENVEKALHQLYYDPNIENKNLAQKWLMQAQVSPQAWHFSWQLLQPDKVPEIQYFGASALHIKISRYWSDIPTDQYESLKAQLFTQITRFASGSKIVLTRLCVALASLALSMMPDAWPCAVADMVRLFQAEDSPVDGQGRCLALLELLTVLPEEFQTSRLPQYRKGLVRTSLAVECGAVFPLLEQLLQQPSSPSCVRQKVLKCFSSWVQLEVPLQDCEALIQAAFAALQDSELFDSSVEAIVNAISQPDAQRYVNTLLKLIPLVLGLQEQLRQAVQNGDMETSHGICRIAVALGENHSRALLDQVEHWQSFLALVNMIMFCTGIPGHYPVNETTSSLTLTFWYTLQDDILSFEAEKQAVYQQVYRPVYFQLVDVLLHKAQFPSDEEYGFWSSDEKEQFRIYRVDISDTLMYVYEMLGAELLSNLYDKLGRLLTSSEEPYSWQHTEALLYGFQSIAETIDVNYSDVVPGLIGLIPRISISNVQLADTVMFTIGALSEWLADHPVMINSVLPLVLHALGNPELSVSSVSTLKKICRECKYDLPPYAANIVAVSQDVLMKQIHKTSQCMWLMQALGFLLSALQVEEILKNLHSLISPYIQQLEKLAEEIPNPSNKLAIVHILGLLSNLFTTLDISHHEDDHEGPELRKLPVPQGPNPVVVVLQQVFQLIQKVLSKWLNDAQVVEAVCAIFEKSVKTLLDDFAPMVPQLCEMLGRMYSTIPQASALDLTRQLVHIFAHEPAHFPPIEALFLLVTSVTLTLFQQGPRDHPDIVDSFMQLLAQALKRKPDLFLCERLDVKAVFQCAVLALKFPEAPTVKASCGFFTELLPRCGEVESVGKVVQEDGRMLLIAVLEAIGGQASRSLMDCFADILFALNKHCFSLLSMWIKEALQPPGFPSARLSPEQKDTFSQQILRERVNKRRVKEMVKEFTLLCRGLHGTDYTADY
Sequence of UniProt Q16644 (Q16644 whole entry, looked up): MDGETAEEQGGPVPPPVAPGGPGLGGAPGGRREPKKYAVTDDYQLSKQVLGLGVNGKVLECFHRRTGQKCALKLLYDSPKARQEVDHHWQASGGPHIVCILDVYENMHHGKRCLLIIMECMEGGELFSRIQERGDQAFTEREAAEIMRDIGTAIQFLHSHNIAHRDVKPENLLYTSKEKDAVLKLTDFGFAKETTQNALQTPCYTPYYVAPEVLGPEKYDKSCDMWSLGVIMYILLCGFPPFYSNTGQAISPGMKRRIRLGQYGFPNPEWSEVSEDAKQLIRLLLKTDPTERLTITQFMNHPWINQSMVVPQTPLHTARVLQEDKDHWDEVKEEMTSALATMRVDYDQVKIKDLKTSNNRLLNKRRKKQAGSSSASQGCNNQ
Sequence of UniProt Q8NE86 (Q8NE86 whole entry, looked up): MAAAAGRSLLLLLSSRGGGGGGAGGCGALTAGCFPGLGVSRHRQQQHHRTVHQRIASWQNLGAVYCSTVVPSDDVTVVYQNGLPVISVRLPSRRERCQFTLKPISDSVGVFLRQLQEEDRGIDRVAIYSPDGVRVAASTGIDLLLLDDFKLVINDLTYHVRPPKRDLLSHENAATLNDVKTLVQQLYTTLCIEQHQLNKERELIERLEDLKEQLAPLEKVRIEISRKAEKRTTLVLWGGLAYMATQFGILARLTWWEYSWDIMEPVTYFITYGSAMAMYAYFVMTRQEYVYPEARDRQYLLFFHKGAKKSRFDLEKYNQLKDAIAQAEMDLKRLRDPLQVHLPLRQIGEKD
Sequence of UniProt Q14681 (Q14681 whole entry, looked up): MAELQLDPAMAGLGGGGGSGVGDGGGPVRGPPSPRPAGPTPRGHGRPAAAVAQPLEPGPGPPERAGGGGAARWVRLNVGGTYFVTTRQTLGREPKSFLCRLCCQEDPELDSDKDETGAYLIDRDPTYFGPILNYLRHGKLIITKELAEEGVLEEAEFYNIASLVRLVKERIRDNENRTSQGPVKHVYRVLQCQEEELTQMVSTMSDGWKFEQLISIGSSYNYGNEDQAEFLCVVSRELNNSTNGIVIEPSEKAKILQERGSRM

Turning to IPO13 (UniProt O94829), the log2 fold change was -0.042 in experiment [1]; -0.134 with crizotinib; 0.016 in experiment [2]; -0.028 in experiment [3]; 0.04 with duvelisib; -0.234 with gandotinib. Also, the log2 fold change with tozasertib is 0.001; in experiment [4] it was 0.01; with doramapimod it was 0.023; in the experiment with ispinesib, -0.13; with bafetinib, -0.11; in [5], -0.006. Further, the log2 fold change is -0.001 in the experiment with nilotinib; -0.094 in experiment [6]; -0.021 in the experiment with dasatinib; 0.071 in experiment [7]; -0.022 in experiment [8]; -0.025 in experiment [9]. The results for the log2 fold change with tipifarnib and in the experiment with mubritinib were -0.106 and 0.06, respectively.
As for KCTD2 (UniProt Q14681), the log2 fold change in experiment [1] was 0.178; with crizotinib, 0.02; in experiment [2] it was -0.047; in experiment [3], 0.511; with duvelisib it was 0.211; with gandotinib, 0.355. The log2 fold change is -0.116 in the experiment with tozasertib; -0.281 in [4]; 0.089 in the experiment with doramapimod; 0.026 with ispinesib; -0.23 with bafetinib; -0.845 (active) in [5]. The log2 fold change with nilotinib was -0.144; in experiment [6], 0.012; with dasatinib, 0.146; in experiment [7] it was -0.076; in experiment [8] it was -0.102; in [9], -0.015. In addition, the log2 fold change was 0.308 with tipifarnib and 0.113 in the experiment with mubritinib.
Consider KIF2C (UniProt Q99661), for which the log2 fold change in [1] was -0.016; with crizotinib, -0.171; in experiment [2], -0.028; in experiment [3], 0.012; with duvelisib, -0.048; in the experiment with gandotinib, -0.065. Further, the log2 fold change with tozasertib is -0.035; in experiment [4], 0.082; with doramapimod, 0.007; with ispinesib, -0.028; in the experiment with bafetinib it was 0.1; in experiment [5], 0.122. Besides, the log2 fold change was -0.082 with nilotinib; -0.054 in experiment [6]; -0.15 with dasatinib; 0.032 in [7]; 0.053 in [8]; 0.039 in experiment [9]. The figures for the log2 fold change in the experiment with tipifarnib and with mubritinib were -0.103 and 0.081, respectively.
Take MCU (UniProt Q8NE86): the log2 fold change in experiment [1] was -0.013; with crizotinib, -0.159; in experiment [2], 0.015; in experiment [3] it was 0.001; with duvelisib, 0.061; in the experiment with gandotinib, -0.172. The log2 fold change with tozasertib was -0.012; in experiment [4], 0.054; with doramapimod it was -0.013; with ispinesib, -0.1; with bafetinib, -0.173; in [5], 0.032. Besides, the log2 fold change is -0.017 with nilotinib; 0.128 in experiment [6]; -0.055 with dasatinib; -0.026 in [7]; -0.03 in experiment [8]; 0 in [9]. The log2 fold change with tipifarnib was -0.005; in the experiment with mubritinib, 0.024.
For the target MAPKAPK3 (UniProt Q16644), the log2 fold change was -0.033 in [1]; -0.078 with crizotinib; 0.048 in [2]; 0.115 in experiment [3]; 0.015 with duvelisib; -0.043 with gandotinib. For the same target, the log2 fold change is 0.014 with tozasertib; -0.021 in [4]; 0.314 with doramapimod; -0.111 with ispinesib; 0.258 in the experiment with bafetinib; 0 in experiment [5]. Also, the log2 fold change is 0.281 in the experiment with nilotinib; -0.03 in experiment [6]; 0.002 with dasatinib; -0.032 in [7]; -0.005 in [8]; 0 in [9]. Further, the log2 fold change with tipifarnib is -0.048; with mubritinib, -0.04.
Turning to KEL (UniProt P23276), the log2 fold change in experiment [1] is 0.002; with crizotinib it was 0.084; in [2] it was -0.048; in [3] it was -0.07; with duvelisib, 0.015; with gandotinib, -0.341. Moreover, the log2 fold change is -0.01 in the experiment with tozasertib; 0.019 in experiment [4]; 0.028 with doramapimod; 0.047 in the experiment with ispinesib; -0.027 with bafetinib; -0.002 in [5]. Further, the log2 fold change with nilotinib was 0.017; in [6], -0.032; with dasatinib, -0.019; in experiment [7] it was 0.004; in [8], 0.083; in experiment [9] it was 0.003. The figures for the log2 fold change in the experiment with tipifarnib and in the experiment with mubritinib were 0.031 and -0.591 (active), respectively.

The record behind these values is the supplement of paper PMC10849652.
